Experiment in all cases: DAPPL (digital affinity profiling via proximity ligation, sequencing); 10 mM Tris-HCl pH 7.5, 50 mM NaCl, 1 mM DTT, 4% glycerol, room temperature, 30 min; GST-TFs on glutathione beads, 16-mer random dsDNA library, 0.1% formaldehyde crosslink after washing; high values mean tight binding
What all share (settings): protein: recombinant; tags: N-terminal GST; dsDNA, one strand shown

The target in assay [1] is T1, GABPA (Homo sapiens, UniProt Q06546 1-454).
T1 sequence: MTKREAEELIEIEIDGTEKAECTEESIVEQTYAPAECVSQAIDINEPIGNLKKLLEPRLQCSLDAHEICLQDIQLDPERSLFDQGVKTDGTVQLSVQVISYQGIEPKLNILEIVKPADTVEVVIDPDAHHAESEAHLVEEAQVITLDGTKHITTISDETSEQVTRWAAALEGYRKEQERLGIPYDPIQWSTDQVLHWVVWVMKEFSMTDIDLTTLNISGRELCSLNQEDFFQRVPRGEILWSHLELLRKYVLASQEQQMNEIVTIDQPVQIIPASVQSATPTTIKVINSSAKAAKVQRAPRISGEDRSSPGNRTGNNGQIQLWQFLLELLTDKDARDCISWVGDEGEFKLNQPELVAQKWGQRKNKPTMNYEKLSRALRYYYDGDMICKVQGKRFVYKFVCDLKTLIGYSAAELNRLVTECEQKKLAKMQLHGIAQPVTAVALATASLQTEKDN
The procedure, abridged: (§1)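 A tag-only sample was pooled with DNA-barcoded human transcription factors that had been expressed in yeast as GST fusions and captured on glutathione beads. The pools were incubated for 30 min at room temperature with 200 nmole of a random double-stranded 16-mer DNA library in Tris/NaCl/DTT/glycerol buffer, then washed, crosslinked with 0.1% formaldehyde, proximity-ligated (BsaI/T4 ligase, 1 h, 37 °C), PCR-amplified and sequenced on an Illumina NextSeq500. Binding signal is each hexamer's read frequency for a factor divided by its frequency for the tag-only sample.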

Assay [2] addresses T2, ERG (Homo sapiens, UniProt P11308 1-479).
T2 sequence: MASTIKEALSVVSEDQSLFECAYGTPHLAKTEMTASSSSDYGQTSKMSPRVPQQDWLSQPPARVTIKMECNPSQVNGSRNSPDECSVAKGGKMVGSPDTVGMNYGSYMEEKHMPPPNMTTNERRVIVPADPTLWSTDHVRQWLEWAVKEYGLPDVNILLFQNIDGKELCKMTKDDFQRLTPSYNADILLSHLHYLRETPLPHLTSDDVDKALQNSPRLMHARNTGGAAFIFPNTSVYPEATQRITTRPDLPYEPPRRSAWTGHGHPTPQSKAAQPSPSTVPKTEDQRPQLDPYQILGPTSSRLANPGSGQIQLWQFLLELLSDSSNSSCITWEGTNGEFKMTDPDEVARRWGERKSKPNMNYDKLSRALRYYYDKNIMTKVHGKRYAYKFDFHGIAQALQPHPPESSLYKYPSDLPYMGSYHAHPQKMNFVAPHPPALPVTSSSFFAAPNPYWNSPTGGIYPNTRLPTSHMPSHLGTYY
An outline of the steps:
as §1

Assay [3] deals with ELF1 (Homo sapiens, UniProt P32519 1-619). The procedure, abridged: as §1
Assay [4] addresses T3, EHF (Homo sapiens, UniProt Q9NZC4 1-300).
T3 sequence: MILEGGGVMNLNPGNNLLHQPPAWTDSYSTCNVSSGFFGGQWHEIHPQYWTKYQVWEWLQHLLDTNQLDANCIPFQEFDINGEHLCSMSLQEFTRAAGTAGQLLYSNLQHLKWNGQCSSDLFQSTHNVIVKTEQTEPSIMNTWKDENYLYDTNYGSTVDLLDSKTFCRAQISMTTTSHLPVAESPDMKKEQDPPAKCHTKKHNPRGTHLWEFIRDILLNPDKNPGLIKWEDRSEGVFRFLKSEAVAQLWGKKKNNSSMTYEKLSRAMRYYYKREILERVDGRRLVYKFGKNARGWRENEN
An outline of the steps:
as §1

Assay [5] concerns the target T4, SPIC (Homo sapiens, UniProt Q8N5J4 1-248).
T4 sequence: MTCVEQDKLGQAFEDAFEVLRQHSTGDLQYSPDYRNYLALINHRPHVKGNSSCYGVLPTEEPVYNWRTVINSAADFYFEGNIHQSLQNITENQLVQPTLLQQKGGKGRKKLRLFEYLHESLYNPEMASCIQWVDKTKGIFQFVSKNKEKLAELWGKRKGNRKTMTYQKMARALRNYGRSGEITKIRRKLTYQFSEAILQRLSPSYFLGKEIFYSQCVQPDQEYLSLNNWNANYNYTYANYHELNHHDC
An outline of the steps: as §1

Assay [6] concerns the target ELF4 (Homo sapiens, UniProt Q99607 1-663). An outline of the steps: as §1
Assay [7] has as its target T5, ELK4 (Homo sapiens, UniProt P28324-2 1-405).
T5 sequence: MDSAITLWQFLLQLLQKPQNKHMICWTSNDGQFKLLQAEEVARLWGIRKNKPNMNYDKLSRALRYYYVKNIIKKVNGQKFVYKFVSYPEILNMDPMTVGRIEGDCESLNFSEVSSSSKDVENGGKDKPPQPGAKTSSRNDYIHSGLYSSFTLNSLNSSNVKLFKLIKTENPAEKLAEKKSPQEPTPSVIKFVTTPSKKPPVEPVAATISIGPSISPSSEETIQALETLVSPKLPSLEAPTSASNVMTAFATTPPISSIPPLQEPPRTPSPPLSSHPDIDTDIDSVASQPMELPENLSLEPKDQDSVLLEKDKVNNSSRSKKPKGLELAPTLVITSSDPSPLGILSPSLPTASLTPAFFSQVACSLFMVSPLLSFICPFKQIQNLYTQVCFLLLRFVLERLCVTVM
An outline of the steps: as §1

Assay [8] has as its target T6, ELF3 (Homo sapiens, UniProt P78545 1-371).
T6 sequence: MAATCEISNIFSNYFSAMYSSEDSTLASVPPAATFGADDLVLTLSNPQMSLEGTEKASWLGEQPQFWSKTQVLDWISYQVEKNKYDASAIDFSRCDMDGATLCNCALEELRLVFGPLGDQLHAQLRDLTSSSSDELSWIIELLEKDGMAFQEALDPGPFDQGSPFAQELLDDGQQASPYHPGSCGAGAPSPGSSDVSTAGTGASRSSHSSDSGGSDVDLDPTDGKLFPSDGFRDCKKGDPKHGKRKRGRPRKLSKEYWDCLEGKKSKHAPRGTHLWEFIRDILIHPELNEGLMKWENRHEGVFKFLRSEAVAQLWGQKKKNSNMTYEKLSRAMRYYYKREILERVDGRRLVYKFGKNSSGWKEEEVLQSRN
The procedure, abridged: as §1

The target in assay [9] is T7, ETV3L (Homo sapiens, UniProt Q6ZN32 1-361).
T7 sequence: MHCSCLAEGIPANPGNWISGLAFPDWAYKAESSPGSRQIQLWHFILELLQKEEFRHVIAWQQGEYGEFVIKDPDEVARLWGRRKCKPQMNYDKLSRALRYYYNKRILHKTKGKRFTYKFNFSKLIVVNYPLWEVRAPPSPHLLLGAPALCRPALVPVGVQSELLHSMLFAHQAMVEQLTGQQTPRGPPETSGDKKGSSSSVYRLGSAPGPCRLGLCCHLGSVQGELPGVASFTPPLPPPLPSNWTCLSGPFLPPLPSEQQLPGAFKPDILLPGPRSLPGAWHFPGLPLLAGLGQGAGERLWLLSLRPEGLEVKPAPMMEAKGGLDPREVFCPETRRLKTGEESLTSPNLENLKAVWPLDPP
An outline of the steps: as §1

In assay [10] the target is T8, ETS2 (Homo sapiens, UniProt P15036 1-469).
T8 sequence: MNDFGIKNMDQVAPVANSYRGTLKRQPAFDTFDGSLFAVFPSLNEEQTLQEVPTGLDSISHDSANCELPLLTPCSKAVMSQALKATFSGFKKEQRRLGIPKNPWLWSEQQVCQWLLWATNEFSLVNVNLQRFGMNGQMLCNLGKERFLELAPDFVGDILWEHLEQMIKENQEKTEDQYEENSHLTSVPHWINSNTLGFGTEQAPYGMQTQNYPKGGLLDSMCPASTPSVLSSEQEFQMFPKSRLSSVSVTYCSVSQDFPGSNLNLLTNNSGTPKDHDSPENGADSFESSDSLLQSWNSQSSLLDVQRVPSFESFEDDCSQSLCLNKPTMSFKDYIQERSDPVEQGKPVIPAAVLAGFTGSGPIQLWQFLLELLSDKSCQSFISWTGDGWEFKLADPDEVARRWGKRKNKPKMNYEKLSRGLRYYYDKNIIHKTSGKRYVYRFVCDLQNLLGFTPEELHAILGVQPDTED
An outline of the steps:
as §1

Assay [11] concerns the target T9, SPDEF (Homo sapiens, UniProt O95238 1-335).
T9 sequence: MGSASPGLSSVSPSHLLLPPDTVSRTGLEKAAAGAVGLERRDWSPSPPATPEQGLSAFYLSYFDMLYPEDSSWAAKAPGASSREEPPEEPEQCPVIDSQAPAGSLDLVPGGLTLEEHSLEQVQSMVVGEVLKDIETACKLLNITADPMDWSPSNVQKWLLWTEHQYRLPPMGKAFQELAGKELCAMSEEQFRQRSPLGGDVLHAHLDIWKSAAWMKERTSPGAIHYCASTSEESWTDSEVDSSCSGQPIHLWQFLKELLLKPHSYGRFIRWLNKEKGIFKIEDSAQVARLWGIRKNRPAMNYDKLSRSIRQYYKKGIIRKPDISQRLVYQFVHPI
An outline of the steps:
as §1

The target in assay [12] is T10, ETV7 (Homo sapiens, UniProt Q9Y603 1-341).
T10 sequence: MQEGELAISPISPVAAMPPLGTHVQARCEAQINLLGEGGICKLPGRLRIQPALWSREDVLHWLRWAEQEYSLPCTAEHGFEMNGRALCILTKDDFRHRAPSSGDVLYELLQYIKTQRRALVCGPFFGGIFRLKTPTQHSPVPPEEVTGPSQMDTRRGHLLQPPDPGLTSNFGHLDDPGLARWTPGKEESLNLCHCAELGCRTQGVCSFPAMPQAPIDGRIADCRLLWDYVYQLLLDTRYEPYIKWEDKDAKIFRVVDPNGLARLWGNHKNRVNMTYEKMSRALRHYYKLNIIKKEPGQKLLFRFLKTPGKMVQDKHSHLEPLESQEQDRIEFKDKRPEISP
An outline of the steps:
as §1

Assay [13] concerns the target T11, ETV3 (Homo sapiens, UniProt P41162-2 1-143).
T11 sequence: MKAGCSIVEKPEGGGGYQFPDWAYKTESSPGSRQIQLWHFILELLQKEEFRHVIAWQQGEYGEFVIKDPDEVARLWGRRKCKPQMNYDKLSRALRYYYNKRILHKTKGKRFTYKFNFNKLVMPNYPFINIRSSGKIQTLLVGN
An outline of the steps:
as §1

In assay [14] the target is ETV6 (Homo sapiens, UniProt P41212 1-452). An outline of the steps:
as §1

ELF4, sequence (Q99607 whole entry): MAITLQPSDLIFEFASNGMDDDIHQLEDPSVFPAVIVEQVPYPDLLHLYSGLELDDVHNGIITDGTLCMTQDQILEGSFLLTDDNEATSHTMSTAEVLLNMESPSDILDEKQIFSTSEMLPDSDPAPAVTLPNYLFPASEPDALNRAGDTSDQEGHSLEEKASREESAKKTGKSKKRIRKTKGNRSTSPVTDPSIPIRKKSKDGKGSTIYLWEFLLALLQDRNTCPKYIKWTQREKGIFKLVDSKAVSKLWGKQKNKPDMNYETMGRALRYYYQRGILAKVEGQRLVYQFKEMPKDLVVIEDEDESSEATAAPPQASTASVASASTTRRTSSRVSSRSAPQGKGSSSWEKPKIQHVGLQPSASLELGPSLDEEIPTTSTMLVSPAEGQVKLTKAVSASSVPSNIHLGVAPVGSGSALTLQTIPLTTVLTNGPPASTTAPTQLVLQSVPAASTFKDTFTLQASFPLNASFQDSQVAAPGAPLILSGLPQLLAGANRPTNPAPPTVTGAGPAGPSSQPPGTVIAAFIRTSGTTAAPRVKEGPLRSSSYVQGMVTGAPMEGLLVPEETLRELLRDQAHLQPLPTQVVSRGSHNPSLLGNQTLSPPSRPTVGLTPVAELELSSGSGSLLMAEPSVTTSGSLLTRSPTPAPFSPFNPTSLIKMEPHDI
ETV6, sequence (P41212 whole entry): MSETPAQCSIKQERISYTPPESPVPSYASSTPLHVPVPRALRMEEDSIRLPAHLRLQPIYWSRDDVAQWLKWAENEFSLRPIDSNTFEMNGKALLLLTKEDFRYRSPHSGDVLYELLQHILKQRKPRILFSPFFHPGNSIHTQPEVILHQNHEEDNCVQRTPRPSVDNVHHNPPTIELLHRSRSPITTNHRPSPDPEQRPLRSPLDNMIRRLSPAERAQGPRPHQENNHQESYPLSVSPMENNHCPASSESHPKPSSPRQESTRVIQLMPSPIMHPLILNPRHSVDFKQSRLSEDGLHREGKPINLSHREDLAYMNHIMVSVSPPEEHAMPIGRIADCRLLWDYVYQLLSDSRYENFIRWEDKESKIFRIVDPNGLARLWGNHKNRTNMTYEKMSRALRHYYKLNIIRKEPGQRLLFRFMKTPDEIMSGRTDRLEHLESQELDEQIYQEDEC
ELF1, sequence (P32519 whole entry): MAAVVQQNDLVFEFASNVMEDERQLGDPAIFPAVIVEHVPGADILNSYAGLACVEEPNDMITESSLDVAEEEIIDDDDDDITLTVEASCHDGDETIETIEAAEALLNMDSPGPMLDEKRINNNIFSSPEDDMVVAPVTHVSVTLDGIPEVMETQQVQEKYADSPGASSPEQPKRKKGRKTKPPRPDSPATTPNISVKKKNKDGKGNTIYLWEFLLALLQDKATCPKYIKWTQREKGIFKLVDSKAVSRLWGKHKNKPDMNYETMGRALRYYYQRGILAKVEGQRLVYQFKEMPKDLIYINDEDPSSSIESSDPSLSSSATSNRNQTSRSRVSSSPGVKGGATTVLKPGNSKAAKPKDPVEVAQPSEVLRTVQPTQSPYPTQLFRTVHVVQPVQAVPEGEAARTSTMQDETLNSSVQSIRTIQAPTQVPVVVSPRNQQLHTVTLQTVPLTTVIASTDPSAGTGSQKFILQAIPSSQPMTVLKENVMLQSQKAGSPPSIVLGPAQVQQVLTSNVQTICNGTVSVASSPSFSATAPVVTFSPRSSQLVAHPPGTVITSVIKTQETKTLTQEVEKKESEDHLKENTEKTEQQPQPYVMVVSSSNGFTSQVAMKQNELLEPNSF

With CATGCG, the binding signal in [1] is 1.06 fold enrichment (6-mer frequency, TF over GST control); in [2], 1.03 fold enrichment (6-mer frequency, TF over GST control); in [3] it was 1.07 fold enrichment (6-mer frequency, TF over GST control); in assay [4], 1.06 fold enrichment (6-mer frequency, TF over GST control); in assay [5] it was 1 fold enrichment (6-mer frequency, TF over GST control); in assay [6], 1.02 fold enrichment (6-mer frequency, TF over GST control). Besides, the binding signal in assay [7] is 1.11 fold enrichment (6-mer frequency, TF over GST control); in assay [8], 1.29 fold enrichment (6-mer frequency, TF over GST control); in assay [9] it was 1.01 fold enrichment (6-mer frequency, TF over GST control); in assay [10], 1 fold enrichment (6-mer frequency, TF over GST control); in [11] it was 1.01 fold enrichment (6-mer frequency, TF over GST control); in assay [12], 1.21 fold enrichment (6-mer frequency, TF over GST control). Besides, the binding signal in [13] was 1.03 fold enrichment (6-mer frequency, TF over GST control); in assay [14], 1.16 fold enrichment (6-mer frequency, TF over GST control).

Values taken from PMC7862700, “An all-to-all approach to the identification of sequence-specific readers for epigenetic DNA modifications on cytosine”.
